ELG1 repair inh: inhibitors of ELG1-dependent DNA repair in HEK293T cells; HEK293T ELG1-luciferase reporter, luminescence, 16 h; DNA damage induced by 5-fluorouridine; Potency, µM (top dose mostly 46.1 µM), most hits filed as inhibitors; 330,000 compounds, 2.3% hits; AID 504467; note: nearly all actives have a fitted effect of over 55% in size
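5-Fluorouridine DNA damage + compound/DMSO, 2,000 cells/well, 16 h, 37 °C/5% CO2. ONE-Glo, 30 min RT, luminescence. Readout = decrease in reporter signal.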
FLuc counter: inhibits or activates purified firefly luciferase, miR-21 counter-screen | 360,000 compounds, 6.9% hits | AID 588342 | Potency, µM (top dose mostly 57.5 µM), usual class: inhibitors | purified FLuc, Km substrates, luminescence inhibition | P08659; note: nearly all actives have a fitted effect of over 55% in size
Target sequence (P08659 whole entry, looked up): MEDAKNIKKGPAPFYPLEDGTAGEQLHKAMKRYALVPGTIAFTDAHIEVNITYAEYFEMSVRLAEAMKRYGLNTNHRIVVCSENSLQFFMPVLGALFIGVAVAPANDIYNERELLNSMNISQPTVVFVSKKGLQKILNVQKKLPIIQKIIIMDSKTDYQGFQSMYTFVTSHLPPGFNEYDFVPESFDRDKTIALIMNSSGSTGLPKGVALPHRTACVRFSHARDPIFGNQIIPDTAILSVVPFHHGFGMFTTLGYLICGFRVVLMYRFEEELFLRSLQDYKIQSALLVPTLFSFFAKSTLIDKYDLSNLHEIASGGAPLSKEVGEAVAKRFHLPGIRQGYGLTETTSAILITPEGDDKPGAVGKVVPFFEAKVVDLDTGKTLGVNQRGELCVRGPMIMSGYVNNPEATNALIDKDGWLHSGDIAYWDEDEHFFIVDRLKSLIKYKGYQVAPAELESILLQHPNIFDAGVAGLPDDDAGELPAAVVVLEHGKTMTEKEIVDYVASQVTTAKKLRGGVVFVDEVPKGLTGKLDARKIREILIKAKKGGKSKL
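Purified P. pyralis luciferase (10nM final) with 10uM D-luciferin and 10uM ATP (Km levels) in 50mM Tris acetate pH 7.5, 10mM Mg acetate, 0.01% Tween-20, 0.05% BSA; qHTS 6-point titration, ~60 µM downward; luminescence read.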
Rab9 prom act: activates the Rab9 promoter; Huh7 Rab9 promoter-luciferase reporter, luminescence, 24 h; Potency, µM (highest dose often 9.22 µM), hits mostly activators; 320,000 compounds, 2.8% hits; note: nearly all actives have a fitted effect of over 60% in size
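Huh7 cells stably carrying a Rab9 promoter-luciferase reporter, 1500 cells per well in OP-MEM I with 10% FBS, treated with compound 24 hours at 37C. Luciferase activity read by luminescence after 10 minutes with Amplite reagent.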
ELG1 genotoxic: inducers of genotoxicity in HEK293T ELG1-luciferase cells | HEK293T ELG1-luciferase reporter, luminescence, 16 h | Potency, µM (titrated, usually from 46 µM), hits mostly activators | 330,000 compounds, 1.3% hits | AID 504466; note: nearly all actives have a fitted effect of over 60% in size
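Cells (2,000/well) expressing the ELG1-luciferase fusion are dosed by pin tool and kept 16 hr at 37 °C, 5% CO2. Signal comes from ONE-Glo luciferase reagent after 30 min at room temperature.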
NPC1 prom act: activates the NPC1 promoter. Huh7 NPC1 promoter luciferase reporter, 24 h. Potency, µM (doses to about 9.22 µM), actives largely listed as activators. 320,000 compounds, 2.4% hits. AID 485313; note: nearly all actives have a fitted effect of over 60% in size
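Compounds in DMSO were transferred onto Huh7 NPC1-luciferase reporter cells pre-incubated 2 h; after 24 h at 37 °C, Amplite reagent was dispensed and luminescence recorded 10 min later.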
SMN2 splice up: enhancers of SMN2 splice variant expression; HEK293 SMN2-luciferase splicing reporter, luminescence, 30-36 h; Potency, µM (titrated, usually from 46.1 µM), usual class: activators; 210,000 compounds, 2.8% hits; AID 1458; note: nearly all actives have a fitted effect of over 55% in size
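HEK293 cells carry an SMN2 […]–luciferase reporter in which exon 7 inclusion puts luciferase in frame. Cells were plated 10-12 h before compound addition, then incubated 30-36 h at 37C. ONE-Glo luminescence was read; sodium butyrate at 4.5 mM final served as control.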
A number is an active result; . = inactive; ? = inconclusive; / = no result shown; [ ] = remark or other dose. In the library only some 9.2% were active in any assay of this set; here they are far more common. Calls come from the whole dose curve; as a rule, active = well fitted curve in the direction sought with a large enough effect; inconclusive = small, poorly fitted or top-dose-only effect, or another doubt; inactive = no such curve, though single readings can be large; an effect the other way counts as inactive or inconclusive.

SMILES	ELG1 repair inh	FLuc counter	Rab9 prom act	ELG1 genotoxic	NPC1 prom act	SMN2 splice up
c1ccc2c(c1)CCN(C1=Nc3cccc4cccc1c34)C2	?	6.7µM	2.8µM	.	.	16µM
CCN(CC)C(=O)[C@H]1C[C@H](CC(=O)NCc2ccco2)C(=O)N2CCc3c([nH]c4cc(CCC(=O)N(C)C)ccc34)[C@]12C	.	/	/	.	/	/
CCc1ccc(C(=O)N/N=C/c2ccc(Cl)cc2Cl)nc1	?	7.57µM	.	.	.	.
CN(C)C(=O)CSc1nc2ccc(C(=O)c3ccccc3)cc2[nH]1	.	?	.	.	.	/
OC(Cc1nc2ccccc2[nH]1)c1ccccc1Cl (stereo not given)	?	23.9µM	.	.	.	.
CC(C)n1cnc2cc(NCc3ccco3)ccc21	?	16.9µM	?	.	?	?
O=C(NC(=S)Nc1sc2c(c1C(=O)O)CCCC2)c1ccccc1	?	?	.	.	.	/
COc1cc(OC)c(NC(=O)C(C)n2c(=O)cc(-c3ccccc3)c3c(C)nn(C)c32)cc1Cl (stereo not given)	/	.	/	/	/	/
CCOc1ccc(NC(=O)c2ccccc2OCC(=O)c2ccccc2)cc1	.	2.1µM	?	.	.	.
CCn1c(=O)cc(SCC(=O)N2CCN(c3ccccc3OC)CC2)c2ccccc21	.	.	.	.	.	/
COc1cc(C(=O)NC2CC(C)(C)CC(C)(C)C2)ccc1OC1CCN(C(C)=O)CC1	.	.	.	.	.	/
Cc1ccc(-c2cc(=O)[nH][nH]2)c(C)c1	.	.	.	.	.	.
Cc1ccccc1Cn1cc(CCC(=O)NCc2cccc(Br)c2)c2ccccc21	/	.	/	/	/	/
COCC1CCN(C(=O)C2CCC(=O)N(C3CCCC3)C2)CC1 (stereo not given)	?	.	.	.	.	/
COc1ccc(-c2cnnc(N/N=C/c3ccc(O)c(OC)c3)n2)cc1	21µM	1.2µM	.	.	.	13µM
COc1ccc(C(=O)NCC(=O)OCc2csc(-c3ccccc3)n2)cc1	?	16.9µM	.	.	.	.
CCOc1cccc(CC(=O)N2CCc3c([nH]c4ccccc34)C2c2ccccc2)c1OCC (stereo not given)	/	.	/	/	/	/
CC(=O)Nc1ccc(SCC(=O)Nc2ccccc2-c2ccccc2)cc1	.	.	.	.	.	.
CCCCc1nn2c(=O)cc(COC(=O)c3cccc(OC)c3)nc2s1	/	.	/	/	/	/
Cc1ccc(O)c(Nc2nc(-c3ccccc3)nc3ccccc23)c1	?	.	.	.	.	/
Cc1ccc2c(c1)COc1c3ccc(C(=O)NC(C)C)cc3nn1-2	?	3µM	?	?	1.6µM	/
CCOC(=O)c1cnc2ccc(C)cc2c1Sc1ccccc1	?	?	.	.	.	.
O=C(N/N=C/c1c(F)cccc1Cl)c1cc(C2CC2)[nH]n1	?	17µM	?	?	?	/
CC(=O)Nc1ccc2c(c1)OCCO2	.	.	.	.	.	.
CCN(CC)c1ccc(C(=O)NNC(=O)CN2C(=O)NC(C)(c3ccccc3)C2=O)cc1 (stereo not given)	?	5.36µM	.	.	.	/
SMILES	ELG1 repair inh	FLuc counter	Rab9 prom act	ELG1 genotoxic	NPC1 prom act	SMN2 splice up
CCOc1ccc(S(=O)(=O)Nc2cccc(OC)c2)c2cccnc12	/	.	/	/	/	.
Cc1cc(NS(=O)(=O)c2cn(C)c(C)n2)ccc1Br	/	.	/	/	/	/
COC(=O)NNC(=O)c1ccccc1OC	.	.	.	.	.	.
O=C(NCC(c1ccco1)N1CCc2ccccc21)c1cccc([N+](=O)[O-])c1 (stereo not given)	?	.	.	.	.	/
N#Cc1c(C(F)(F)F)cc(-c2ccc(F)cc2)[nH]c1=O	18µM	?	.	.	.	.
O=C(Nc1cccc(S(=O)(=O)N2CCCCC2)c1)c1ccc(OCC2CCCO2)cc1 (stereo not given)	13µM	15µM	.	.	.	.
COc1ccc(C2c3c(n(C)c4ccccc34)C(=O)N2CC(=O)Nc2c(C)cc(C)cc2C)cc1 (stereo not given)	/	.	/	/	/	/
Cc1ccnc(NC(=S)NC(=O)c2ccco2)c1	?	12µM	2µM	?	2µM	.
CCOC(=O)c1c(NC(=O)c2nc(S(C)(=O)=O)ncc2Cl)sc(C(C)=O)c1C	/	.	/	/	/	.
CCc1ccc(S(=O)(=O)Nc2ccc(-c3nc4cccnc4s3)cc2)s1	?	?	?	15µM	.	16µM
Cc1ccc(C)c(S(=O)(=O)c2cn(C)c3cc(N4CCCCC4C)c(F)cc3c2=O)c1 (stereo not given)	/	.	/	/	/	/

High-throughput results deposited in PubChem BioAssay by National Center for Advancing Translational Sciences (NCATS).
